For 16 molecules, composite z-score and composite Z-score results are on record in PubChem BioAssay.

The source made the active and inactive calls.

One experiment has as its target Albumin (Bos taurus) (UniProt P02769). Kind of experiment: compounds binding labelled BSA control protein – biochemical, small-molecule microarray, Alexa647 label, 635/667 nm fluorescence, artefact control for SMM control protein annotation, profiling panel (AID 1118).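 Also: score merges 667 nm emission intensity and signal-to-noise per printed compound spot.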 The conditions noted are these: BSA-A647 binding, fluorescence 635 nm, higher = more signal.
The nature of experiment [1]: probe aXIP binding to arrayed compounds – biochemical, NeuroSMM set, 635/667 nm fluorescence, primary screen (AID 1119).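 Also: probe is the protein aXip251-270 applied at 1 µg/mL to compound-printed slides; binding of probe to printed compounds measured as 667 nm fluorescence plus signal to noise.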 The conditions noted are these: small-molecule microarray, higher = more signal, called active from +8 up or from −8 down.
The nature of experiment [2]: probe aNOTCH3 binding on compound microarray – biochemical, small-molecule microarray, 635/667 nm fluorescence, primary screen (AID 1120).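 Also: probe is a biotin-tagged antibody raised against NOTCH3 rather than NOTCH3 protein; score merges spot fluorescence near 667 nm with spot signal to noise.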 To be noted: higher = more signal.
Experiment [3] in a line: probe aNOTCH2 binding on compound microarray – biochemical, small-molecule microarray, 635/667 nm fluorescence, primary screen (AID 1121).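 Also: score merges feature fluorescence read at 667 nm with its signal to noise.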 To be noted: higher = more signal.
In experiment [4] the target is Carbonic anhydrase 2 (Homo sapiens) (UniProt P00918). Kind of experiment: compounds binding carbonic anhydrase 2 – biochemical, small-molecule microarray, Alexa647-labelled CAII, profiling panel (AID 1122). To be noted: CAII-A647 binding fluorescence, higher = more signal.
Experiment [5] can be described thus: COS7 lysate on small-molecule microarray, probe aHis, 635 nm (AID 1123).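 Also: z-score combines 667nm fluorescence intensity with signal-to-noise per printed compound spot.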 To be noted: COS7 cell lysate, fluorescence, higher = more signal.
Experiment [6] can be described thus: probe aLAP1 signal on lysate-treated microarray – cell lysate, small-molecule microarray, COS7 lysate, primary screen (AID 1124).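 Also: lysate comes from COS7 cells expressing LAP1 and is applied at 0.3 µg/mL; score merges spot fluorescence near 667 nm with signal-to-noise over triplicate slides.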 To be noted: probe aLAP1, fluorescence, higher = more signal.
Another experiment relates to Sam68 (KHDRBS1). Kind of experiment: compounds binding KHDRBS1 protein – biochemical, small-molecule microarray, 635 nm fluorescence, primary screen (AID 1125).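 Also: score merges 667 nm channel intensity with signal to noise over triplicate slides.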 The conditions noted are these: higher = more signal.
The subject of experiment [7] is Chordin-like protein 2 (CHRDL2). Kind of experiment: compounds binding chordin-like 2 – biochemical, small-molecule microarray, 635 nm fluorescence, primary screen (AID 1126).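 Also: printed compound slides probed with Chrdl2 protein at 4 µg/mL for 1 h at 4 C; score merges 667 nm emission intensity with signal to noise over three replicate slides.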 To be noted: fluorescence 635 nm, higher = more signal.
The target in experiment [8] is Concanavalin-A (Canavalia ensiformis) (UniProt P02866). Kind of experiment: compounds binding concanavalin A lectin – biochemical, small-molecule microarray, Alexa647 label, 635 nm, artefact control for SMM control protein annotation, primary screen (AID 1127).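 Also: z combines 667 nm emission intensity with signal-to-noise across three replicate slides.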 To be noted: ConA-A647 binding fluorescence, higher = more signal.
Chain of Concanavalin-A (Canavalia ensiformis) (P02866 whole entry, looked up): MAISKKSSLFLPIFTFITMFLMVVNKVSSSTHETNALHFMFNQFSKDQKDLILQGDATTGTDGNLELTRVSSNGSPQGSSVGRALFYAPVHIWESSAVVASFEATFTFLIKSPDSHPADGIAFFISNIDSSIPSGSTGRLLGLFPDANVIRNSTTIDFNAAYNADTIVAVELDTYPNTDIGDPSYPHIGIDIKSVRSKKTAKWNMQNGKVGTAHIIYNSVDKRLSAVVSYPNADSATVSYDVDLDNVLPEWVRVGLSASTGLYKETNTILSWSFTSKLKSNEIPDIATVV

Chain of Albumin (Bos taurus) (P02769 whole entry, looked up): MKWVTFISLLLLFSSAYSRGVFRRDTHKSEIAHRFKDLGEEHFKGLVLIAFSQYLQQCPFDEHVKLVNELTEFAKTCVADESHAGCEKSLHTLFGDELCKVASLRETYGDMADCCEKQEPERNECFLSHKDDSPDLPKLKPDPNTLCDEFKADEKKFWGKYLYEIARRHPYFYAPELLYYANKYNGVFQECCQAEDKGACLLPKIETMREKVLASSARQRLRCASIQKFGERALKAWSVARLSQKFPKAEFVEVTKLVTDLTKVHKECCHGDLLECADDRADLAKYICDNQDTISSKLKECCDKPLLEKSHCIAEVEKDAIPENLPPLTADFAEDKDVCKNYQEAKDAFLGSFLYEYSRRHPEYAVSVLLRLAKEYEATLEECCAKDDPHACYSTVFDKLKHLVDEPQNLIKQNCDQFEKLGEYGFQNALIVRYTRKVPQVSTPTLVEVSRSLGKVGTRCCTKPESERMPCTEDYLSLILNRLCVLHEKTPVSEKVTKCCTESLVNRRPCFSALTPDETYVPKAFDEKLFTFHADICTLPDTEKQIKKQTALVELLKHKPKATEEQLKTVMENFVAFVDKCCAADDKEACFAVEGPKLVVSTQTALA

Turning to `O=C1C[C@@H](O)[C@@H](O)[C@@H]2[C@@H]3C(=O)N(Cc4ccc5c(c4)OCO5)C(=O)[C@@H]3CC[C@H]12`, the composite z-score is 0.272 in the experiment with Albumin (Bos taurus); -0.16 in [2]; -0.186 in experiment [3]; -0.126 in experiment [4]; -0.254 in experiment [5]; -0.225 in [6]. Further, the composite z-score in the experiment with Sam68 (KHDRBS1) worked out at 0.416; in [7], 0.356; in [8] it was 0.717. Moreover, the composite Z-score in experiment [1] was 0.0723 (inactive).
For the molecule `CCOC(=O)[C@H](Cc1ccccc1)NC(=O)CCC1CC(OC(=O)NCc2cccc3ccccc23)CC2(CCCC(COC(=O)NCCC(C)C)O2)O1` (stereo not given in full), the composite z-score with Albumin (Bos taurus) was 0.793; in experiment [2], -0.0956; in experiment [3], -0.133; in [4] it was 0.742; in [5], 0.426; in experiment [6] it was 0.23. Besides, the results for the composite z-score (with Sam68 (KHDRBS1); in experiment [7]; in experiment [8]) were -1.08, -0.0587 and 0.653, respectively. Further, the composite Z-score in experiment [1] is 0.142 (inactive).
With `C#CCCCON=C1C[C@@H](O)[C@@H](O)[C@@H]2[C@@H]3C(=O)N(C(C)(C)C)C(=O)[C@@H]3CC[C@H]12`, the composite z-score with Albumin (Bos taurus) was 0.725; in experiment [2], 0.0306; in [3], -0.0272; in experiment [4], -0.466; in [5] it was 0.126; in experiment [6], 0.0192. The composite z-score in the experiment with Sam68 (KHDRBS1) is -0.454; in [7], 0.557; in experiment [8], -0.482. Besides, the composite Z-score in [1] is -0.483 (inactive).
For `C[C@@H]1NC(=O)[C@@H](C)COC(=O)[C@H](C)NC(=O)[C@@H](C)COC1=O`, the composite z-score in the experiment with Albumin (Bos taurus) is 0.591; in experiment [2], -0.0339; in experiment [3], -0.0907; in experiment [4], 0.394; in [5], 0.1; in [6], -0.706. The results for the composite z-score (with Sam68 (KHDRBS1); in experiment [7]; in experiment [8]) were 0.769, 0.316 and 0.513, respectively. For the same molecule, the composite Z-score in experiment [1] is -0.152 (inactive).
For the molecule `CCOC(=O)CCN1C(=O)[C@H]2[C@H]3[C@H](O)[C@H](O)CC(=NOCc4ccccc4)[C@H]3CC[C@H]2C1=O`, the composite z-score with Albumin (Bos taurus) is -0.271; in experiment [2], 0.191; in experiment [3], -0.0467; in experiment [4], -0.19; in experiment [5], 0.343; in experiment [6], -0.27. The composite z-score was 0.152 in the experiment on Sam68 (KHDRBS1), 0.578 in experiment [7] and -0.477 in [8]. Besides, the composite Z-score in [1] was 0.119 (inactive).
Consider `CCCNC(=O)OC[C@H]1O[C@H](c2ccccc2)C=C[C@@H]1Oc1ccc(OC)cc1`, for which the composite z-score with Albumin (Bos taurus) was 0.16; in experiment [2], -0.15; in experiment [3] it was -0.14; in [4], 0.066; in experiment [5] it was 0.232; in [6], 0.0186. For the same molecule, the figures for the composite z-score (in the experiment on Sam68 (KHDRBS1); in [7]; in experiment [8]) were -0.573, 0.062 and -0.316, respectively. For the same molecule, in experiment [1], the composite Z-score was 0.0414 (inactive).
For `Cc1ccc(S(=O)(=O)n2c3ccccc3c3nnc(C(=O)c4ccccc4)nc32)cc1`, the composite z-score is -0.563 in the experiment with Albumin (Bos taurus); 0.12 in experiment [2]; 0.012 in [3]; -0.141 in [4]; -0.111 in experiment [5]; 0.246 in [6]. Further, the values for the composite z-score (with Sam68 (KHDRBS1); in experiment [7]; in [8]) were -0.472, 0.261 and 0.0083, respectively. In addition, the composite Z-score in experiment [1] is 0.0578 (inactive).
For `CC(C)CON=C1C[C@@H](O)[C@@H](O)[C@@H]2[C@@H]3C(=O)N(C4CCCCC4)C(=O)[C@@H]3CC[C@@H]12`, the composite z-score is 0.401 with Albumin (Bos taurus); -0.178 in [2]; -0.177 in experiment [3]; 0.389 in experiment [4]; 1.73 in [5]; -0.499 in [6]. The composite z-score in the experiment with Sam68 (KHDRBS1) is 0.158; in experiment [7], -0.329; in experiment [8], 1.01. The composite Z-score in experiment [1] is -0.0662 (inactive).
With `COC(=O)[C@@H]1CC[C@H](C)[C@@H](c2ccc(C)cc2)N1C(=O)c1ccc(C=NO[C@@H]2O[C@H](COC(C)=O)[C@@H](OC(C)=O)[C@H](OC(C)=O)[C@H]2OC(C)=O)cc1`, the composite z-score with Albumin (Bos taurus) was 0.322; in experiment [2], -0.217; in experiment [3] it was -0.0596; in [4], -0.0477; in experiment [5], 0.234; in experiment [6], 0.116. For the same molecule, the composite z-score in the experiment with Sam68 (KHDRBS1) came out at 1.05; in experiment [7], 0.452; in experiment [8], 1.01. Also, the composite Z-score in [1] was 0.265 (inactive).
With `COC(=O)CC=C[C@@H](C)[C@@H](C=NO[C@H](C)c1cn([C@@H]2COC[C@H]2O)nn1)NS(=O)(=O)c1ccc(C)cc1`, the composite z-score in the experiment with Albumin (Bos taurus) is -0.129; in [2] it was 0.0316; in experiment [3] it was -0.0108; in experiment [4], -0.156; in experiment [5], 0.0779; in experiment [6], 0.219. Moreover, the composite z-score in the experiment on Sam68 (KHDRBS1) is 0.277; in [7], 0.877; in [8] it was -0.653. In addition, the composite Z-score in experiment [1] was 0.355 (inactive).
In the case of `CCOC(=O)[C@H](CC(C)C)NC(=O)CCC1CC(OC(=O)NCc2ccc3c(c2)OCO3)CC2(CCCC(COC(=O)NCCCN3CCCC3=O)O2)O1` (stereo not given in full), the composite z-score was -0.0359 with Albumin (Bos taurus); 0.0196 in [2]; -0.108 in experiment [3]; 0.0039 in [4]; 0.659 in experiment [5]; 0.178 in experiment [6]. Further, the composite z-score was 1.33 in the experiment on Sam68 (KHDRBS1), 0.325 in experiment [7] and 1.08 in [8]. Further, the composite Z-score in [1] is -0.0273 (inactive).
With `CC(CCN1CCCCc2nc(C)c(C)cc21)=NOC[C@@H](O)COCc1ccco1`, the composite z-score in the experiment with Albumin (Bos taurus) is -0.732; in experiment [2], 0.149; in experiment [3] it was -0.137; in [4], -0.297; in [5], -0.964; in [6], -0.125. Further, the values for the composite z-score (in the experiment on Sam68 (KHDRBS1); in experiment [7]; in experiment [8]) were 0.428, 1.63 and -1.26, respectively. The composite Z-score in experiment [1] is 1.28 (inactive).
With `CC(C)(C)N1C(=O)[C@H]2[C@H]3[C@H](O)[C@H](O)CC(=NOCc4ccccc4)[C@H]3CC[C@H]2C1=O`, the composite z-score in the experiment with Albumin (Bos taurus) was 0.0116; in [2], 0.0961; in [3], -0.057; in experiment [4] it was -0.0598; in experiment [5], 0.376; in experiment [6], 0.699. Moreover, the values for the composite z-score (in the experiment with Sam68 (KHDRBS1); in experiment [7]; in experiment [8]) were -0.217, 0.737 and -0.344, respectively. Besides, the composite Z-score in experiment [1] was -0.491 (inactive).
As for `CCN1C(=O)[C@H]2[C@H]3[C@H](O)[C@H](O)CC(=NO[C@@H](C)c4cn([C@H](CO)Cc5ccccc5)nn4)[C@@H]3CC[C@H]2C1=O`, the composite z-score in the experiment with Albumin (Bos taurus) is 0.233; in experiment [2], -0.0581; in experiment [3], -0.184; in [4], 0.556; in experiment [5], 0.875; in experiment [6], 0.547. For the same molecule, the composite z-score was 1.28 in the experiment with Sam68 (KHDRBS1), 0.399 in experiment [7] and 0.941 in experiment [8]. The composite Z-score in experiment [1] is 0.299 (inactive).
As for `O=C1C=C[C@@H](O)[C@@H]2[C@@H]3C(=O)N(C[C@@H]4CCCO4)C(=O)[C@@H]3CC[C@@H]12`, the composite z-score with Albumin (Bos taurus) was 0.0654; in experiment [2] it was -0.125; in experiment [3], -0.112; in experiment [4], -0.121; in experiment [5], -0.17; in experiment [6], 0.421. Further, the composite z-score is 0.258 in the experiment on Sam68 (KHDRBS1), 0.458 in experiment [7] and 0.332 in experiment [8]. Further, in [1], the composite Z-score was 0.681 (inactive).
For the molecule `COC(=O)[C@@H]1CC[C@@H](C)[C@H](c2ccc(Br)cc2)N1`, the composite z-score was -0.0822 with Albumin (Bos taurus); -0.0111 in experiment [2]; -0.0165 in experiment [3]; -0.203 in [4]; 0.0852 in experiment [5]; -0.117 in experiment [6]. Besides, the results for the composite z-score (in the experiment on Sam68 (KHDRBS1); in experiment [7]; in [8]) were -0.8, 0.202 and 0.0592, respectively. In addition, the composite Z-score in experiment [1] is 0.644 (inactive).
